Structures are written as SMILES. Values joined by “and” are separate entries in the source; they are usually repeats but may differ in a detail not shown here. Equal entries are not always repeated. In all, about 240,000 compounds went through this assay and about 1,300 (0.54%) were called active. Inconclusive results (about 1%) are left out. The call rests on the fitted dose curve; in most records, active means well fitted inhibition curve with a large enough effect; inconclusive means small, poorly fitted or top-dose-only effect; inactive means flat fitted curve, though single readings scatter. Many of the other results were omitted from the sample, so actives are more common in it than they were. Some compounds were tested as several samples or in several runs, with calls that do not always agree.
Potency means the concentration at half of the fitted maximal effect.

Sequence of ATP-dependent DNA helicase Q1 (Homo sapiens) (P46063 whole entry, looked up): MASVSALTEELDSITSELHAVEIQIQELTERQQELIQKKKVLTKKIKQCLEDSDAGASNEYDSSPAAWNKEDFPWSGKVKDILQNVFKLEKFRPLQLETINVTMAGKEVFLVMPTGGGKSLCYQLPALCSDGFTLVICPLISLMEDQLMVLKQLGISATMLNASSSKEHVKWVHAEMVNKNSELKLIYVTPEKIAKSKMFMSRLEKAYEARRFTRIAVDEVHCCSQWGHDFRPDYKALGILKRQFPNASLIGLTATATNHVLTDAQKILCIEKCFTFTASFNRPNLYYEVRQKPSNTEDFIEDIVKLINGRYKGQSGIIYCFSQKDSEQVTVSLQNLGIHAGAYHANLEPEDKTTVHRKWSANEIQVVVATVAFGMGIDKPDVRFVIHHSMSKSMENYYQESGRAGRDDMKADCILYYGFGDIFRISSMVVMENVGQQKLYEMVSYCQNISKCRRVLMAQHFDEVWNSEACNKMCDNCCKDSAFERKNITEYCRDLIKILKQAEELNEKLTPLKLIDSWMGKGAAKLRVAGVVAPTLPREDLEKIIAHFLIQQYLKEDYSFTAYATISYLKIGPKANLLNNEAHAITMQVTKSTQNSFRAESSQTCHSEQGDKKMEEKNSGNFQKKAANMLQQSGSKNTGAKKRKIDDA

This assay has as its target ATP-dependent DNA helicase Q1 (Homo sapiens) (UniProt P46063). Description: qHTS Assay for Inhibitors of RecQ-Like Dna Helicase 1 (RECQ1). Further: nearly all actives have a fitted effect of over 30% in size.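 On activity, negative = inhibition: plate controls were vehicle for no effect and no enzyme for full effect.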 The following applies: RECQ1 DNA unwinding, red fluorescence kinetic read; series mostly up to 57.3 µM; activity, negative = inhibition: at the top concentration. The text has this: Survival of cells and the faithful propagation of the genome depend on elaborate mechanisms of detecting and repairing DNA damage. Treatment of advanced cancer relies on radiation therapy or chemotherapy, which kill cancer cells by causing extensive DNA damage. It is often found, that cancer cells develop resistance to therapy through enhanced activity of DNA repair functions; this has led to an increased interest in developing drugs that interfere with DNA repair, which could sensitize cancer cells to conventional therapy.
This validation qHTS assay pertains to human RECQ1, which is important in resolving abnormal DNA structures formed during replication or homologous recombination. Shutting down the expression of RECQ1 leads to chromosomal instability and higher radiation sensitivity in cultured cells.
The validation assay was a fluorescence quenching based kinetic qHTS for RECQ1 Helicase DNA unwinding. The activity was measured as ATP-dependent separation of a 20-bp DNA duplex extended by 30-nt single-stranded tails (forked duplex). The forked DNA substrate was tagged with rhodamine fluorophore (carboxytetramethyl rhodamine, TAMRA) and BHQ-2 (Black Hole Quencher 2) dark quencher. Strand separation results in an increase in the fluorescence of TAMRA (excitation 525 nm, emission 598 nm). This substrate construct operates in a red-shifted region where very few compound library members have been noted to fluoresce (PubChem AIDs 593 and 594). An additional feature of the assay is the inclusion of 2.5 ug/ml poly (dIdC), to reduce interference by compounds such as DNA intercalators, a major source of false inhibitors.
Opher Gileadi, Structural Genomics Consortium, University of Oxford
Screening Center PI: Austin, C.P.
Screening Center: NIH Chemical Genomics Center [NCGC]
Three uL of reaction buffer (25 mM Tris-HCl (pH 8.0), 5 mM NaCl, 2 mM MgCl2, 1mM DTT, 0.01% Tween- 20, and 2.5 ug/ml poly(dI-dC), including enzyme (50 nM RECQ1T1), were dispensed into a 1536-well Greiner black assay plate via solenoid-valve based nanoliter dispensers. Compounds (23 nl each in columns 5-48) and control (23 nl each in column 2 as dose-response) were transferred via a Kalypsys pintool equipped with a 1536-pin array. The plates were incubated for 15 min at room temperature, and then 1 ul of substrates (200 nM DNA and 2 mM ATP, final concentrations) was added to start the reaction. The plate was transferred into a ViewLux high-throughput CCD imager where the reaction progress was measured in a discontinuous kinetic mode (two reads spaced 2 hours apart, with intermediate room temperature incubation of the covered assay plate) by using standard red-fluorescence optics (excitation filter 525 nm, emission filter 598 nm). Enzyme-free and vehicle (DMSO) controls were included for signal normalization.
Regarding `Cc1ccccc1NC(=O)CN1C(=O)N/C(=C\c2cccn2-c2cccc(C(=O)O)c2)C1=O`, the Potency was 14.1 µM (active).

`O=C1OCCN1C(=O)[C@H]1[C@H](c2ccc(F)cc2)C(c2ccccc2)=NN1c1ccc(Br)cc1`: the “activity, negative = inhibition” value was -15.4% (inactive).

As for `CCC(C)(C)NC(=O)c1cc([N+](=O)[O-])ccc1N1CCCCC1`, the call was inactive.

In the case of `CN(C)c1ccc(-n2cccc2/C=C2/SC(=Nc3ccc(F)cc3)NC2=O)cc1`, the “activity, negative = inhibition” value is -1.05% (inactive).

Consider `NC(=O)c1sc(-c2ccsc2)cc1N`, for which the outcome was inactive.

Take `O=[N+]([O-])c1ccc(N2CCSCC2)cc1O`: the “activity, negative = inhibition” value is -5.86% (inactive).

In the case of `CCCC(=O)Nc1c(O)c2ccccc2[nH]c1=O`, the “activity, negative = inhibition” value is -7.38% (inactive).

Regarding `Fc1ccc(Cl)cc1-c1nc(Nc2ccncc2)c2nccnc2n1`, the “activity, negative = inhibition” value was 7.16% (inactive).

Regarding `COc1ccc(Cl)cc1NC(=O)Cn1nc(-c2ccc(C)cc2)n(C)c1=S`, the “activity, negative = inhibition” value was -2.73% (inactive).

Take `CC(C)=CCC[C@]1(C)[C@@H](CC=C(C)C)C[C@@]2(CC=C(C)C)C(=O)[C@]1(C(=O)C(C)C)C(=O)C(CC=C(C)C)=C2O`: the “activity, negative = inhibition” value was -0.0015% (inactive).

As to `CC(C)(C)N(Cc1ccccc1)C(=O)COC(=O)CCc1c[nH]c2ccccc12`, the outcome was inactive.

For `O=C1OCCN1C(=O)[C@H]1[C@H](c2ccccc2)C(c2ccc(F)cc2)=NN1c1ccccc1`, the “activity, negative = inhibition” value is -6.31% [at 81.1 µM] (inactive).

With `CC(C)C(NS(=O)(=O)c1ccc(-c2ccc(Br)cc2)cc1)C(=O)O` (centres undefined), the “activity, negative = inhibition” value is 10.7% (inactive).

For the molecule `O=C1C(c2[nH]c3ccccc3c2O)=Nc2ccccc21`, the Potency result is “inactive and 35.5 µM (active)”.

In the case of `Oc1cc(O)c2c(c1)OC(c1ccc(O)c(O)c1)C(O)C2` (centres undefined), the Potency was 14.1 µM (active).

On to `O=C1CN(Cc2ccccc2)S(=O)(=O)c2ccccc21`, for which the “activity, negative = inhibition” value is -2.98% (inactive).

As to `CC[C@H](C)[C@H](NC(=O)[C@@H](N)CCC(=O)O)C(=O)N[C@@H](CC(C)C)C(=O)N[C@@H](CC(=O)O)C(=O)N[C@H](C(=O)N1CCC[C@H]1C(=O)N[C@@H](CO)C(=O)N[C@H](C(=O)O)[C@@H](C)O)C(C)C`, the result was inactive.

`Cc1c(Cl)cccc1NC(=O)CC1SC(=NCC2CCCO2)NC1=O` (centres undefined): the “activity, negative = inhibition” value is -5.65% (inactive).

Turning to `O=C(NCc1ccccn1)c1ccc2nc(-c3ccco3)c(-c3ccco3)nc2c1`, the Potency was 15.8 µM (active).

Regarding `CN1[C@H]2CC(OC(=O)[C@@H](CO)c3ccccc3)C[C@H]1[C@H]1O[C@H]12` (some centres undefined), the “activity, negative = inhibition” value was -5.26% [at 25.9 µM] (inactive).

`C=CCNC(=O)CSc1nc2scc(-c3ccco3)c2c(=O)n1CC=C`: the molecule was classed as inactive.

Turning to `CC(=O)Nc1ccc(Nc2c3ccccc3nc3ccccc23)cc1`, the Potency is 14.1 µM (active).

As for `O=C(Nc1cc(C(=O)Nc2ccc(S(=O)(=O)O)cc2)cc(C(=O)Nc2ccc(S(=O)(=O)O)cc2)c1)Nc1cc(C(=O)Nc2ccc(S(=O)(=O)O)cc2)cc(C(=O)Nc2ccc(S(=O)(=O)O)cc2)c1`, the “activity, negative = inhibition” value is 9.47% (inactive).

With `COc1ccc(NC(=O)Nc2ccc3nsnc3c2)cc1`, the call was inactive.

These data come from PubChem BioAssay AID2549 (National Center for Advancing Translational Sciences (NCATS), 2010).
